Data published in the supplement of paper PMC10338343.
± gives the standard deviation.

These sequences were tested on EfPiwi piRISC loaded with L1MC piRNA (26 nt) (assay: pre-steady-state target cleavage rate (min^-1); auxiliary factor: 500 nM Ephydatia muelleri Gtsf1; guide: L1MC piRNA 5'p-UAACUAAAUACUAUGCAAGCUGUAGG; MIWI and MILI are mouse PIWI proteins and EfPiwi is from a freshwater sponge; tags in brackets are library labels; higher = faster piRNA-guided slicing of the target).
How it was run: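 Active affinity-purified piRISC (1 nM) loaded with one synthetic guide was mixed with a transcribed, DNA-blocked target RNA library (0.1 nM), with or without 500 nM GTSF1 partner protein, in HEPES–potassium acetate buffer at 33 °C for 0–8 or 0–960 min. Uncleaved targets were sequenced, normalised to depth and to weakly complementary targets, and pooled across three trials, with k3 capped at 0.0001 min^-1. The pre-steady-state cleavage rate was determined with a burst-and-steady-state fit.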

| Sequence | pre-steady-state target cleavage rate |
| --- | --- |
| UCCUGGUUCAGGUUGCAUAGUAUUUAGUUA | 0.0166 ± 0.0047 |
| UCCUGCUACAGCUUGCACAGUAUUUAGUUA | 0.0133 ± 0.0041 |
| UCCUGGUACAGGAUGCAUAGUAUUUAGUAA | 0.00412 ± 0.002 |
| UCCUGGAUGAGCUUGCAUUGUAUUAAGUUA | 0.0041 ± 0.0035 |
| UCCUGGUACAGCUUGCAUAGUAUUUAUGUUA | 0.00329 ± 0.0024 |
| UCCUGGAACAGCUUGCAUAGUAAAUAGUUA | 0.00589 ± 0.0023 |
| UCCUGCAACAGCUUGGAUAGUAUUUAGUUA | 0.0256 ± 0.0066 |
| UCCUGGAUCAGCUUGCAUAGAAUUUAGUUA | 0.00327 ± 0.0015 |
| UCCUGGAUCUAGCUUGCAUAGUAUUUAGUUA | 0.0755 ± 0.019 |
| UCCUGCUUCAGCUUGCAUAGUAUUUAGUAA | 0.00811 ± 0.0033 |
| UCCUCCUACAGCUCUGCAUAGUAUUUAGUUA | 0.0445 ± 0.014 |
| UCCUGGAUCAGAUUGCAUAGUAUUUAGUUA | 0.0613 ± 0.011 |
| UCCUGGAUCAGGAUGCAUAGUAUUUAGUUA | 0.0121 ± 0.0027 |
| UCCUCCUACAGCUAGCAUACUAUUUAGUUA | 0.00634 ± 0.002 |
| UCCUGGUAGAGCUUGCAUAGUAUAUAGUUA | 0.0131 ± 0.0051 |
| UCCUGGAUGUCCUUGCAUACUAUUUAGUUA | 0.00333 ± 0.0024 |
| UCCUGGUACAGCAUGCAUACUAUUUAGUUA | 0.00483 ± 0.0019 |
| UCCUGCAUGAGCUUGCAUAGUAUUUAGUAA | 0.0061 ± 0.0025 |
| UCCUGGAACAGCUAGCAUAGUAUUUAGUUA | 0.015 ± 0.0041 |
| UCCUGGAUCAGCUUGCAUAGUAUUUAGAAA | 0.00346 ± 0.0016 |

| Sequence | pre-steady-state target cleavage rate |
| --- | --- |
| UCCUGCUACAGCUAGCAUAGUAAUUAGUUA | 0.00598 ± 0.0018 |
| UCCUGCUACAGCGUGCAUAGUAUUUAGUUA | 0.0101 ± 0.0026 |
| UCCUGGAUGUCCUUCGCAUAGUAUUUAGUUA | 0.01 ± 0.0052 |
| UCCUCCUACAGCUUGCUUACUAUUUAGUUA | 0.0407 ± 0.015 |
| UCCUGGAACAGCUAGCUUAGUAUUUAGUUA | 0.00846 ± 0.0037 |
| UCCUGCUAGAGCUAGCAUAGUAUUUAGUUA | 0.00618 ± 0.0016 |
| UCCUCCUACAGCUUGGUUAGUAUUUAGUUA | 0.0149 ± 0.006 |
| UCCUGGAUCAGCCUGCAUAGUAUUUAGUUA | 0.0209 ± 0.006 |
| UCCUGCUACAGCUAGCAUUGUAUUUAGUUA | 0.00762 ± 0.0028 |
| UCCUGGAACAGCUUGCAUAGUAUGUAGUUA | 0.00302 ± 0.0021 |
| UCCUCCUACAGCAUGCAUAGUAUUUAGUAA | 0.00521 ± 0.0023 |
| UCCUGCUACAGCUUGCAUAGUAUUUAGUUG [g2:g25:cont:t1G] | 0.00685 ± 0.0019 |
| UCCUGGUACAGCUAGCAUAGUAUUUAGUAA | 0.00365 ± 0.0021 |
| UCCUGGAACAUCUUGCAUAGUAUUUAGUUA | 0.0653 ± 0.016 |
| UCCUGCAACAGCUUGCAAAGUAUUUAGUUA | 0.022 ± 0.0052 |
| UCCUGGUACAGCAUGCAUAGUAAUUAGUUA | 0.00882 ± 0.0034 |
| UCCUGGUACAGCUGUGCAUAGUAUUUAGUUA | 0.00903 ± 0.0034 |
| UCCUGGAUGAGCUUGCACAGUAUUUAGUUA | 0.0152 ± 0.0046 |
| UCCUGGAACAGCUUGCAUAGUAUUAGUUA | 0.00229 ± 0.0021 |
